Source: PubChem BioAssay (Tox21)
Inconclusive results are not listed. Where a call stands in place of a potency, no number is given. Calls of active or inactive are those of the source. Calls follow the shape of the dose curve; as a rule, active = well fitted activation curve with a large enough effect in the signal ratio in the repeat runs (not every such curve was filed as active); inconclusive = weak or mixed curves, or effect the other way; inactive = no such curve, though single readings can be large or run the other way; the % refers to the signal ratio.

biological target: Peroxisome proliferator-activated receptor gamma (Homo sapiens) (UniProt P37231); experiment: qHTS assay to identify small molecule agonists of the peroxisome proliferator-activated receptor gamma (PPARg) signaling pathway (AID 743094); settings: HEK293H PPARg-UAS-bla, beta-lactamase FRET ratio, 17 h; series mostly up to 57 µM
Text: U.S. Tox21 Program National Center for Advancing Translational Sciences [NCATS] NIH Chemical Genomics Center [NCGC] U.S. Environmental Protection Agency [EPA] National Institutes of Environmental Health Sciences [NIEHS] National Toxicology Program [NTP] U.S. Food and Drug Administration [FDA] Tox21 Assay Overview: The peroxisome proliferator-activated receptors (PPARs) are lipid-activated transcription factors of the nuclear receptor superfamily with three distinct subtypes namely PPAR alpha, PPAR delta (also called PPAR beta) and PPAR gamma (PPARg). All these subtypes heterodimerize with Retinoid X receptor (RXR) and these heterodimers regulate transcription of various genes. PPAR-gamma receptor (glitazone receptor) is involved in the regulation of glucose and lipid metabolism. To identify the compounds that activate PPAR-gamma signaling, GeneBLAzer PPAR gamma UAS-bla HEK293H cell line (Invitrogen, Carlsbad, CA, USA) containing a beta-lactamase reporter gene under control of the control of an upstream activator sequence (UAS) stably integrated into HEK293H cells was used to screen Tox21 compound library.
Tox21 Assay Protocol Summary: PPARg-bla cells were dispensed at 3000 cells/6uL/well in 1536-well black wall/clear bottom plates using a Multidrop Combi (Thermo Fisher Scientific, Waltham, MA) dispenser. After the assay plates were incubated at 37C and 5% CO2 for 5 h, 23 nL of compounds dissolved in DMSO, positive controls or DMSO only was transferred to the assay plate by a Pintool station (Kalypsys, San Diego, CA). The assay plates were incubated at 37C for 17 h. After 1 uL of LiveBLAzerTM B/G FRET substrate was added using a Bioraptr Flying Reagent Dispenser (FRD) workstation (Beckman Coulter, Indianapolis, IN, USA), the plates were incubated at room temperature for 1 h, and fluorescence intensity was measured by an Envision plate reader (PerkinElmer, Shelton, CT).

Peroxisome proliferator-activated receptor gamma (Homo sapiens), sequence (P37231 whole entry, looked up): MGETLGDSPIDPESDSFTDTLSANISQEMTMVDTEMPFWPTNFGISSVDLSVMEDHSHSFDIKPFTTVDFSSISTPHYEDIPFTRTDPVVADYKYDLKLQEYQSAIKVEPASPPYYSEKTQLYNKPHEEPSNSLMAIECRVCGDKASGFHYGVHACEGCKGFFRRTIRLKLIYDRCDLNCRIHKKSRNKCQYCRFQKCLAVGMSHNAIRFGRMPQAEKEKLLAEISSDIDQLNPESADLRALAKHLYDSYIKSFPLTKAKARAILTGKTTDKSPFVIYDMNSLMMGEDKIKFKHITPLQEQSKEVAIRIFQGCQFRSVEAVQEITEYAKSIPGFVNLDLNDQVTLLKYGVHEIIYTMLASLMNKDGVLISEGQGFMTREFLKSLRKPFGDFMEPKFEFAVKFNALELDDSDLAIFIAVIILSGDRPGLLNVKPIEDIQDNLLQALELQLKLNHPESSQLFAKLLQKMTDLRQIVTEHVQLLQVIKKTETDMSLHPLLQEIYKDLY

How did the Potency turn out when `CCCCCCCCCCCCCCCC(=O)OCCC1CCN(CCCN2c3ccccc3Sc3ccc(S(=O)(=O)N(C)C)cc32)CC1` was run?
Its Potency is “inactive”.

Which Potency does the source give for `NCCC(=O)[N-][C@@H](Cc1cnc[nH]1)C(=O)O.[Zn]` here?
Its Potency is “inactive”.

`CC(C)C[C@H](NC(=O)[C@@H](Cc1c[nH]c2ccccc12)NC(=O)[C@H](Cc1ccc(O)cc1)NC(=O)[C@H](CO)NC(=O)[C@H](Cc1c[nH]c2ccccc12)NC(=O)[C@H](Cc1cnc[nH]1)NC(=O)[C@@H]1CCC(=O)N1)C(=O)N[C@@H](CCCN=C(N)N)C(=O)N1CCC[C@@H]1C(=O)NCC(N)=O` was tested. Which Potency did it give?
The Potency was “inactive”.

For `C=C1/C(=C\C=C2/CCC[C@]3(C)[C@@H]([C@H](C)OCCC(C)(C)O)CC[C@@H]23)C[C@@H](O)C[C@@H]1O`, which Potency is on record?
The Potency was “inactive”.

How did the Potency turn out when `CCCOc1cc(N)ccc1C(=O)OCCN(CC)CC` was run?
Its Potency is “inactive”.

Which Potency does the source give for `O=[N+]([O-])O[C@@H]1CO[C@H]2[C@@H]1OC[C@@H]2O` here?
The Potency was “inactive”.

Which Potency does the source give for `CC(C)(C)C1(O)CCN2CC3c4ccccc4CCc4cccc(c43)C2C1` (stereo not given) here?
Its Potency is “inactive”.

`NS(=O)(=O)c1cc2c(cc1Cl)NC(Cc1ccccc1)NS2(=O)=O` (stereo not given) was tested. Which Potency did it give?
The Potency was “inactive”.

`CN1CC(O)c2cc(N=NC(N)=O)c(O)cc21` (stereo not given) was tested. Which Potency did it give?
Its Potency is “inactive”.

With `c1ccc2c(CCC3CCNCC3)c[nH]c2c1` as the molecule, how does the Potency read?
Its Potency is “inactive”.

For `S=C=Nc1ccc(N=C=S)cc1`, which Potency is on record?
The Potency was “inactive”.

For `Oc1cc(O)cc(O)c1`, which Potency is on record?
The Potency was “inactive”.

Which Potency does the source give for `COc1ccc(C2NC(=S)N3C(c4ccc(OC)c(OC)c4)NC(=S)N23)cc1OC` (stereo not given) here?
Its Potency is “inactive”.

How did the Potency turn out when `COc1cc(S(C)=O)ccc1-c1nc2ncccc2[nH]1` (stereo not given) was run?
The Potency was “inactive”.

`Cc1cccc(Nc2ncccc2C(=O)O)c1C` was tested. Which Potency did it give?
Its Potency is “inactive”.

Which Potency does the source give for `C[C@H]1C[C@H]2[C@@H]3CCC4=CC(=O)C=C[C@]4(C)[C@@]3(F)[C@@H](O)C[C@]2(C)[C@@]1(O)C(=O)CCl` here?
The Potency was “inactive”.

For `Cn1cc(NC(=O)c2cc(NC(=O)c3cc(NC=O)cn3C)cn2C)cc1C(=O)NCCC(=N)N`, which Potency is on record?
The Potency was “inactive”.

How did the Potency turn out when `C/C(=C(\CCOC(=O)c1ccccc1)SS/C(CCOC(=O)c1ccccc1)=C(/C)N(C=O)Cc1cnc(C)nc1N)N(C=O)Cc1cnc(C)nc1N` was run?
Its Potency is “inactive”.

For `CCOC(=O)[C@H](CCc1ccccc1)N[C@H]1CCCN2CCC[C@@H](C(=O)O)N2C1=O`, which Potency is on record?
The Potency was “inactive”.

How did the Potency turn out when `CC(O)[C@@H]1NC(=O)[C@H](CCCCN)NC(=O)[C@@H](Cc2c[nH]c3ccccc23)NC(=O)[C@H](Cc2ccccc2)NC(=O)[C@@H](NC(=O)[C@H](N)Cc2ccccc2)CSSC[C@@H](C(=O)N[C@H](CO)[C@@H](C)O)NC1=O` (stereo not given in full) was run?
The Potency was “inactive”.

Which Potency does the source give for `CCCc1ccc(C(=O)O)cc1` here?
The Potency was “inactive”.

`CN1CCN(C2=Nc3ccccc3Cc3ccccc32)CC1` was tested. Which Potency did it give?
The Potency was “inactive”.

How did the Potency turn out when `Clc1ccc(COC(Cn2ccnc2)c2ccc(Cl)cc2Cl)c(Cl)c1` (stereo not given) was run?
The Potency was “inactive”.

With `C=C1CC2C3CCC4=CC(=O)C=C[C@]4(C)[C@@]3(F)[C@@H](O)C[C@]2(C)[C@@]1(O)C(=O)COC(C)=O` (stereo not given in full) as the molecule, how does the Potency read?
The Potency was “inactive”.

With `CCOC(=O)CN[C@@H](C(=O)N1CC[C@H]1C(=O)NCc1ccc(/C(N)=N/O)cc1)C1CCCCC1` as the molecule, how does the Potency read?
The Potency was “inactive”.

With `CCC[C@@H]1C[C@@H](C(=O)N[C@@H]([C@H]2O[C@H](SC)[C@H](O)[C@@H](O)[C@H]2O)[C@H](C)Cl)N(C)C1` as the molecule, how does the Potency read?
The Potency was “inactive”.

How did the Potency turn out when `Cc1c(O)cc2c(c1C)O[C@](C)(CCC[C@H](C)CCC[C@H](C)CCCC(C)C)CC2` was run?
The Potency was “inactive”.

`CCN(CC)CCOc1ccc2nc(N(C)C)sc2c1` was tested. Which Potency did it give?
The Potency was “inactive”.

Which Potency does the source give for `CC(C)[C@@H]1CC[C@@H](C)C[C@H]1OC(=O)c1ccccc1O` here?
The Potency was “inactive”.

For `O=C(NCCNCC(O)COc1ccc(O)cc1)N1CCOCC1` (stereo not given), which Potency is on record?
Its Potency is “inactive”.

`CC(C)(C)CC(=O)OCC(=O)[C@@]12OC(C)(C)O[C@@H]1C[C@H]1[C@@H]3CCC4=CC(=O)C=C[C@]4(C)[C@@]3(F)[C@@H](O)C[C@@]12C` was tested. Which Potency did it give?
The Potency was “inactive”.

`CN[C@@H]1[C@@H](O)[C@@H](O[C@@H]2[C@@H](O)[C@H](OC3OC(CN)=CCC3N)[C@@H](N)C[C@H]2N)OC[C@]1(C)O` (stereo not given in full) was tested. Which Potency did it give?
The Potency was “inactive”.

For `CN1CCCC(CN2c3ccccc3Sc3ccccc32)C1` (stereo not given), which Potency is on record?
Its Potency is “inactive”.

`CC(C)c1nc(N(C)S(C)(=O)=O)nc(-c2ccc(F)cc2)c1/C=C/C(O)CC(O)CC(=O)O` (stereo not given) was tested. Which Potency did it give?
The Potency was “inactive”.

`C#C[C@]1(O)CC[C@H]2[C@@H]3CCC4=C(CCC(=O)C4)[C@H]3CC[C@@]21C` was tested. Which Potency did it give?
The Potency was “inactive”.

`O=C(CO)[C@@H](O)[C@H](O)[C@@H](O)C(=O)O` was tested. Which Potency did it give?
The Potency was “inactive”.

For `C=CCSSSCC=C`, which Potency is on record?
The Potency was “inactive”.

With `CCCN(CC)C(CC)C(=O)Nc1c(C)cccc1C` (stereo not given) as the molecule, how does the Potency read?
The Potency was “inactive”.

`CC(=O)O[C@H]1C[C@@H]2CC[C@@H]3[C@H](CC[C@@]4(C)[C@H]3C[C@H](N3CC[N+](C)(C)CC3)[C@@H]4OC(C)=O)[C@@]2(C)C[C@@H]1N1CC[N+](C)(C)CC1` was tested. Which Potency did it give?
The Potency was “inactive”.

For `CCC(c1ccccc1)c1noc(CCN(CC)CC)n1` (stereo not given), which Potency is on record?
Its Potency is “inactive”.
